Measured values reported in PubChem BioAssay (NCI).
This is part of a sample that, as a whole, favours compounds with a hit. Of some 79,000 tested, about 15% had one in any assay. Calls of active or inactive are those of the source. Rule as the data show it: active = growth inhibition above about 70%; inactive = the rest.

Tests used:
[1] = NCI Yeast Anticancer Drug Screen. Data for the rad52 strain (AID 147);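 also: 0% = growth of vehicle-treated control cultures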; settings: S. cerevisiae rad52 mutant growth inhibition, active compounds read high
In short: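 Genetically altered yeast (DNA damage repair defect) treated with compound; inhibition calculated relative to vehicle.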

[2] = NCI Yeast Anticancer Drug Screen. Data for the wt1 strain (AID 149);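 also: 0% = growth of vehicle-treated wt1 cultures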; settings: S. cerevisiae wt1 strain (SPY 50644) growth inhibition, active compounds read high
In short: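 Growth inhibition read against vehicle controls after compound exposure of the wt1 yeast strain.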

[3] = NCI Yeast Anticancer Drug Screen. Data for the rad50 strain (AID 155);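 also: 0% = growth of vehicle-only cultures of the same strain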; settings: S. cerevisiae rad50 strain growth inhibition, active compounds read high
In short: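 Readout: growth inhibition relative to vehicle-treated cultures. Compound exposure was carried out in a genetically defined yeast strain deficient in DNA damage repair.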

[4] = NCI Yeast Anticancer Drug Screen. Data for the mec2-1 strain (AID 157); settings: S. cerevisiae mec2-1 strain, active compounds read high
In short: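 Cells of the genetically defined mec2-1 yeast strain are incubated with test compound. Inhibition of growth is calculated against vehicle-treated controls.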

[5] = NCI Yeast Anticancer Drug Screen. Data for the rad14 strain (AID 159);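 also: 0% = growth of vehicle-treated control cultures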; settings: S. cerevisiae rad14 strain growth inhibition, active compounds read high
In short: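 Growth inhibition vs vehicle controls; genetically altered yeast strain (DNA damage repair defect) treated with test compounds.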

[6] = NCI Yeast Anticancer Drug Screen. Data for the sgs1 mgt1 strain (AID 161);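 also: 0% = growth of cultures given vehicle only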; settings: S. cerevisiae sgs1 mgt1 strain, active compounds read high
In short: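 Mutant yeast exposed to compound; growth scored against vehicle-only wells.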

[7] = NCI Yeast Anticancer Drug Screen. Data for the CLN2oe strain (AID 163);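 also: 0% = growth of vehicle-only control cultures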; settings: S. cerevisiae CLN2oe strain, active compounds read high
In short: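 Strain altered in cell-cycle control, incubated with compound; growth compared to solvent-treated controls.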

[8] = NCI Yeast Anticancer Drug Screen. Data for the cln2 rad14 strain (AID 165);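 also: 0% = growth equal to vehicle treated cultures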; settings: S. cerevisiae cln2 rad14 strain, active compounds read high
In short: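 The screen exposed genetically defined yeast (cln2 rad14) to test compounds and scored growth inhibition relative to vehicle-treated controls.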

[9] = NCI Yeast Anticancer Drug Screen. Data for the bub3 strain (AID 167); settings: S. cerevisiae bub3 mutant strain, active compounds read high
In short: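 Readout: yeast growth inhibition, expressed relative to vehicle-only wells. The test organism is a mutant strain from a panel with lesions in DNA repair or checkpoint genes.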

[10] = NCI Yeast Anticancer Drug Screen. Data for the wt2 strain (AID 169);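 also: 0% = growth of vehicle-treated yeast cultures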; settings: S. cerevisiae wt2 strain growth inhibition, active compounds read high
In short: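 Steps: yeast strain treated with compound; growth recorded; inhibition calculated relative to cultures given vehicle alone.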

[11] = NCI Yeast Anticancer Drug Screen. Data for the mlh1 strain (AID 171);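 also: 0% = growth of vehicle-treated control cultures of the same strain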; settings: S. cerevisiae mlh1 strain growth inhibition, active compounds read high
In short: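 Yeast screen: mutant strain plus compound, growth scored against vehicle control wells.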

[12] = NCI Yeast Anticancer Drug Screen. Data for the sgs1 strain (AID 173);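 also: 0% = growth of vehicle-only control cultures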; settings: S. cerevisiae sgs1 mutant, active compounds read high
In short: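 Inhibition of yeast growth served as the measure. The mutant strain was treated with each compound, and growth was normalised to cultures receiving vehicle alone.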

[13] = NCI Yeast Anticancer Drug Screen. Data for the mlh1 rad18 strain (AID 175); settings: S. cerevisiae mlh1 rad18 strain growth inhibition, active compounds read high
In short: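 Compound-treated yeast growth, normalised to vehicle controls. Strain bears defined DNA repair mutations.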

[14] = NCI Yeast Anticancer Drug Screen. Data for the rad18 strain (AID 177); settings: S. cerevisiae rad18 mutant growth inhibition, active compounds read high
In short: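 Inhibition values reflect reduced yeast growth compared with vehicle-treated controls, using a strain engineered with a DNA damage repair defect.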

[15] = NCI Yeast Anticancer Drug Screen. Data for the rad50EPP+ strain (AID 151);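 also: 0% = growth of vehicle-treated control cultures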; settings: S. cerevisiae rad50 mutant strain, active compounds read high
In short: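 Strain rad50EPP+; compound exposure; % growth inhibition vs vehicle.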

[16] = at 5.0 µM (retest, dose inferred, filed as 0.5)
[17] = at 50.0 µM (retest, dose inferred, filed as 5.0)

Measured: growth inhibition

Oc1ccc(Br)cc1C=NC1CCCCC1
active: [1]; at 33.0 µM 95% | [1]; at 100.0 µM 98% | [2]; at 33.0 µM 91% | [2]; at 100.0 µM 99% | [3]; at 33.0 µM 97% | [3]; at 50.0 µM 78.9% | [3]; at 100.0 µM 97% | [4]; at 33.0 µM 94% | [4]; at 50.0 µM 88.5% | [4]; at 100.0 µM 99% | [5]; at 11.0 µM 85% | [5]; at 33.0 µM 99% | [5]; at 100.0 µM 99% | [6]; [17] 99% | [6]; at 50.0 µM 85.3% | [7]; at 100.0 µM 98% | [8]; [17] 99% | [9]; [17] 99% | [9]; at 50.0 µM 87% | [9]; at 100.0 µM 97% | [10]; at 33.0 µM 74% | [10]; at 100.0 µM 99% | [11]; at 33.0 µM 96% | [11]; at 100.0 µM 99% | [12]; at 33.0 µM 92% | [12]; at 100.0 µM 98% | [13]; at 50.0 µM 77% | [14]; at 33.0 µM 92% | [14]; at 100.0 µM 97%
inactive: [1]; at 1.2 µM 0% | [1]; at 3.7 µM 15% | [1]; at 11.0 µM 35% | [2]; at 1.2 µM -24% | [2]; at 3.7 µM -18% | [2]; at 11.0 µM 6% | [3]; at 1.2 µM -14% | [3]; at 3.7 µM -18% | [3]; [16] 44% | [3]; at 11.0 µM 49% | [3]; [17] 45% | [4]; at 1.2 µM -24% | [4]; at 3.7 µM -21% | [4]; [16] 47% | [4]; at 11.0 µM 11% | [4]; [17] 60% | [5]; at 1.2 µM 15% | [5]; at 3.7 µM 24% | [6]; [16] -2% | [7]; at 1.2 µM -3% | [7]; at 3.7 µM 1% | [7]; at 11.0 µM 12% | [7]; at 33.0 µM 39% | [8]; [16] 53% | [8]; at 50.0 µM 57% | [9]; at 1.2 µM -4% | [9]; at 3.7 µM 2% | [9]; [16] 46% | [9]; at 11.0 µM 5% | [9]; at 33.0 µM 59% | [10]; at 1.2 µM -2% | [10]; at 3.7 µM 0% | [10]; at 11.0 µM 15% | [11]; at 1.2 µM -6% | [11]; at 3.7 µM 17% | [11]; at 11.0 µM 59% | [12]; at 1.2 µM 7% | [12]; at 3.7 µM 6% | [12]; at 11.0 µM 39% | [13]; [16] 32% | [13]; [17] 53% | [14]; at 1.2 µM 5% | [14]; at 3.7 µM 11% | [14]; at 11.0 µM 29%

CN(N=O)c1ccc(/C=C/c2ccnc3ccccc23)cc1
active: [1]; at 33.0 µM 85% | [1]; at 100.0 µM 96% | [15]; at 33.0 µM 90% | [15]; at 100.0 µM 98% | [3]; at 33.0 µM 89% | [3]; [17] 87% | [3]; at 50.0 µM 95.8% | [3]; at 100.0 µM 95% | [4]; at 100.0 µM 90% | [5]; at 100.0 µM 71% | [10]; at 100.0 µM 81% | [11]; at 100.0 µM 86% | [13]; at 50.0 µM 78.6% | [14]; at 100.0 µM 91%
inactive: [1]; at 1.2 µM 2% | [1]; at 3.7 µM 9% | [1]; at 11.0 µM 35% | [2]; at 1.2 µM 0% | [2]; at 3.7 µM 2% | [2]; at 11.0 µM 8% | [2]; at 33.0 µM 20% | [2]; at 100.0 µM 57% | [15]; at 1.2 µM 7% | [15]; at 3.7 µM 26% | [15]; at 11.0 µM 68% | [3]; at 1.2 µM 5% | [3]; at 3.7 µM 14% | [3]; [16] 23% | [3]; at 11.0 µM 42% | [4]; at 1.2 µM 3% | [4]; at 3.7 µM 5% | [4]; [16] 7% | [4]; at 11.0 µM 13% | [4]; at 33.0 µM 34% | [4]; [17] 32% | [4]; at 50.0 µM 42.5% | [5]; at 1.2 µM 3% | [5]; at 3.7 µM 3% | [5]; at 11.0 µM 10% | [5]; at 33.0 µM 24% | [6]; [16] 8% | [6]; [17] 43% | [6]; at 50.0 µM 47.3% | [8]; [16] -10% | [8]; [17] 12% | [8]; at 50.0 µM 19.6% | [9]; at 1.2 µM -3% | [9]; at 3.7 µM 3% | [9]; [16] 4% | [9]; at 11.0 µM 16% | [9]; at 33.0 µM 32% | [9]; [17] 25% | [9]; at 50.0 µM 37% | [9]; at 100.0 µM 68% | [10]; at 1.2 µM -4% | [10]; at 3.7 µM 1% | [10]; at 11.0 µM 7% | [10]; at 33.0 µM 28% | [11]; at 1.2 µM 3% | [11]; at 3.7 µM 5% | [11]; at 11.0 µM 13% | [11]; at 33.0 µM 31% | [13]; [16] 3% | [13]; [17] 68% | [14]; at 1.2 µM 0% | [14]; at 3.7 µM 2% | [14]; at 11.0 µM 16% | [14]; at 33.0 µM 55%
